Laboratory results reported in PubChem BioAssay (NCI).
About 79,000 compounds went through this panel and 15% of them were active in at least one assay; those are over-represented in the sample as a whole. Rule as the data show it: active = growth inhibition above about 70%; inactive = the rest.

What was measured:
[1] = NCI Yeast Anticancer Drug Screen. Data for the rad50 strain (AID 155);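 also: 0% = growth of vehicle-only cultures of the same strain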; details: S. cerevisiae rad50 strain growth inhibition; at 50.0 µM; hits give high values
Summary of the method: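 Genetically altered yeast (DNA repair pathway); compound treatment; growth inhibition vs vehicle ctrl.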

[2] = NCI Yeast Anticancer Drug Screen. Data for the mec2-1 strain (AID 157); details: S. cerevisiae mec2-1 strain, at 50.0 µM, hits give high values
Summary of the method: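 Growth inhibition is read against vehicle-treated controls after compound exposure of the mec2-1 yeast strain, which is defective in DNA damage repair or cell cycle control.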

[3] = NCI Yeast Anticancer Drug Screen. Data for the sgs1 mgt1 strain (AID 161);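 also: 0% = growth of cultures given vehicle only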; details: S. cerevisiae sgs1 mgt1 strain, at 50.0 µM, hits give high values
Summary of the method: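 Percent growth inhibition was derived by comparing compound-exposed mutant yeast with vehicle-exposed cultures. The strain carries alterations in DNA damage repair.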

[4] = NCI Yeast Anticancer Drug Screen. Data for the cln2 rad14 strain (AID 165);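 also: 0% = growth equal to vehicle treated cultures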; details: S. cerevisiae cln2 rad14 strain, at 50.0 µM, hits give high values
Summary of the method: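 Growth inhibition, relative to vehicle-treated controls, is the read-out. The test organism is a yeast strain with defined genetic alterations, cln2 rad14.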

[5] = NCI Yeast Anticancer Drug Screen. Data for the bub3 strain (AID 167); details: S. cerevisiae bub3 mutant strain, at 50.0 µM, hits give high values
Summary of the method: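 Yeast carrying a defined mutation is treated with each compound, and growth is compared with that of vehicle-exposed cells to give inhibition.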

[6] = NCI Yeast Anticancer Drug Screen. Data for the mlh1 rad18 strain (AID 175); details: S. cerevisiae mlh1 rad18 strain growth inhibition; at 50.0 µM; hits give high values
Summary of the method: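 Cells of a genetically altered yeast strain, deficient in DNA damage repair, were treated with compound. Their growth was then compared with that of vehicle-treated cultures to give inhibition.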

Measured: growth inhibition

CCOC(=O)C(C(=O)OCC)C(C)(C)C
inactive: [1] -96.7% | [2] -18.3% | [3] -28.2% | [4] -36.4% | [5] -3.85% | [6] -9.2%

O=C=Nc1cccc([N+](=O)[O-])c1
inactive: [1] -0.65% | [2] -5.7% | [3] -0.75% | [4] -5.05% | [5] -27.9% | [6] -40.5%

CC1=C(C(=O)Nc2ccccc2C)C(c2ccccc2)C(C(=O)Nc2ccccc2C)=C(C)N1
inactive: [1] 10.7% | [2] 15.2% | [3] 9.25% | [4] 6.3% | [5] 16.3% | [6] 7.1%

Cc1ccc(S(=O)(=O)NN=C2CCCCCCCCCCC2)cc1
inactive: [1] -8.35% | [2] -21.4% | [3] -7.75% | [4] 7.45% | [5] 9.05% | [6] -1.8%

COC(=O)CC/C=N/NC(N)=O
inactive: [1] 10.2% | [2] 4.5% | [3] 7.7% | [4] -17.8% | [5] 2.35% | [6] -4.05%

Cc1cccc(C(C)C)c1NC(=O)C(=O)CC(=O)c1c(C)n([O-])c2ccccc2[n+]1=O
inactive: [1] -7.2% | [2] 9.45% | [3] -10% | [4] 12.2% | [5] -13.1% | [6] -16.2%

COC(=O)C1(C(C)C(=O)c2ccc(Cl)cc2)NC(=S)NC(=O)C1C#N (stereo unspecified)
inactive: [1] 0.4% | [2] 6.05% | [3] -24.9% | [4] -0.8% | [5] -8.5% | [6] 12.7%

CC(=Nc1cc(Cl)cc(Cl)c1)c1ccncc1
inactive: [1] -25.1% | [2] -21.2% | [3] -31.4% | [4] -5.05% | [5] 16.4% | [6] -49.8%

CC1(C)C(N2CCOCC2)CS1(=O)=O (stereo unspecified)
inactive: [1] 1.75% | [2] -5.2% | [3] -1.5% | [4] -24.2% | [5] -15.7% | [6] 3.25%

C=CCC[P+](c1ccccc1)(c1ccccc1)c1ccccc1
inactive: [1] 37.2% | [2] 34.1% | [3] 28.2% | [4] -3.4% | [5] 9.1% | [6] 8.75%

C/C(=N\N=C\N(C)S(=O)(=O)c1ccc(C)cc1)c1ccccc1
inactive: [1] -10.7% | [2] -2.8% | [3] -6.3% | [4] -6.25% | [5] 1.55% | [6] -2.7%

OCc1ccc2[n+](c1)CCC1c3ccccc3NC21 (stereo unspecified)
inactive: [1] -8.35% | [2] -8.75% | [3] -18.6% | [4] -8.4% | [5] -26.3% | [6] -6.45%

CCc1ccccc1NC(=O)Nc1cc(C)ccn1
inactive: [1] 25.6% | [2] 12.9% | [3] 21.8% | [4] 21.3% | [5] 32% | [6] 27.9%

COC1C(C(=O)O)=CC=CC1OC(C)=O (stereo unspecified)
inactive: [1] 10.6% | [2] -5.45% | [3] -2.55% | [4] -44.1% | [5] 2.8% | [6] 13.6%

N#Cc1c(N)[nH]c(=S)c(C#N)c1-c1ccccc1
inactive: [1] 45.9% | [2] 35.5% | [3] 47.4% | [4] 33.5% | [5] 31.4% | [6] 35.1%

Cc1ccc(NC(=O)c2cccc(C(=O)Nc3ccc(C)c(Cl)c3)c2)cc1Cl
inactive: [1] -28.1% | [2] -16.6% | [3] -11.2% | [4] -35% | [5] -5.55% | [6] 8.6%

Cc1ccccc1N=Nc1c(O)n(-c2ccccc2)c(=S)n(-c2ccccc2)c1=O
inactive: [1] 43.5% | [2] 0.9% | [3] 28.6% | [4] -18.9% | [5] 2.2% | [6] 14.4%

CC1CCC(C(C)C)C(OC(=O)N/N=C/N(C)C)C1 (stereo unspecified)
inactive: [1] 1.65% | [2] 17.2% | [3] 4.4% | [4] 20% | [5] -0.95% | [6] 25.1%

Cc1ccc(S(=O)(=O)OCCOc2ccc(C(C)(C)CC(C)(C)C)cc2)cc1
inactive: [1] 43.9% | [2] -15.6% | [3] 30.5% | [4] -6.2% | [5] -1.65% | [6] 8.8%

CCOC(=O)C(=CNc1cc(C(F)(F)F)ccc1N1CCOCC1)C(=O)OCC
inactive: [1] -1.4% | [2] -15.2% | [3] -9.5% | [4] 18.6% | [5] 2.25% | [6] -0.1%

CC(=O)O[C@]12CCCC1C1(O)C(O)CCCC12 (stereo partly specified)
inactive: [1] -30.7% | [2] -50.1% | [3] -72.3% | [4] -9.55% | [5] -30.6% | [6] -34.6%

O=C(O)C1(O)CC(O)C(O)C(O)C1 (stereo unspecified)
inactive: [1] 5.25% | [2] -7.05% | [3] -0.25% | [4] -13.8% | [5] 8.55% | [6] -0.8%

CC1(C)CC2(C)CC1CC2O (stereo unspecified)
inactive: [1] 3.5% | [2] 9.6% | [3] -1.95% | [4] 14.8% | [5] 3.85% | [6] -25.4%

O=c1c2ccccc2nc(-c2ccccc2Cl)n1/N=C/c1ccc(Cl)cc1Cl
inactive: [1] -1.1% | [2] 5.3% | [3] 2.1% | [4] -3.75% | [5] -3.5% | [6] 6.1%

Cc1ccc(S(=O)(=O)N/N=C/c2cc([N+](=O)[O-])cc(I)c2O)cc1
inactive: [1] 2.35% | [2] -3.6% | [3] -4.5% | [4] -50.4% | [5] -10.6% | [6] 4.2%

CCOC(CCC#N)c1ccc(C)cc1 (stereo unspecified)
inactive: [1] 10.2% | [2] 5.65% | [3] 34.1% | [4] 25.2% | [5] 0.8% | [6] 22.3%

CC(=O)/C=C/C=C\C=C/N=C(c1ccccc1)c1ccccc1
inactive: [1] -7.5% | [2] -1.1% | [3] -2.7% | [4] 3% | [5] 26.1% | [6] -3.85%

C[n+]1ccc(/C(C#N)=N/O)cc1
inactive: [1] -16.4% | [2] -39.9% | [3] -20.6% | [4] 20.6% | [5] -25.8% | [6] -28.9%

CCOP(=O)(OCC)C1=C(P(=O)(OCC)OCC)C(F)(F)C1(F)F
inactive: [1] -9.35% | [2] -5% | [3] -6.7% | [4] -13.1% | [5] -0.95% | [6] -6.3%

Cc1c(F)cc(I)cc1[N+](=O)[O-]
inactive: [1] -3.7% | [2] -9.1% | [3] -11% | [4] 6.9% | [5] 1% | [6] -16.6%

CS(=O)(=O)C(CCC(=O)c1cccs1)C(=O)c1ccccc1 (stereo unspecified)
inactive: [1] -2.95% | [2] 3.25% | [3] -6.65% | [4] 1.85% | [5] 0.2% | [6] 14.4%

CNc1ncnc2c1ncn2C1OC(CO)C(O)C1O (stereo unspecified)
inactive: [1] -1.4% | [2] 9.95% | [3] 4.45% | [4] -20.1% | [5] -4.1% | [6] 6%

C[n+]1cn(C2=C([O-])c3ccccc3C(=O)/C2=N\S(=O)(=O)c2ccccc2)c2ccccc21
inactive: [1] 0.95% | [2] 4.8% | [3] 2.4% | [4] -0.6% | [5] 4.35% | [6] -28.9%

Nc1nc(-c2ccccc2)[nH]c(=O)n1
inactive: [1] -3.3% | [2] -0.45% | [3] -37% | [4] -62.8% | [5] -22.4% | [6] -33%

C1=C(c2ccccc2)Cc2ccccc21
inactive: [1] 13.4% | [2] 24.4% | [3] 19.9% | [4] -14.8% | [5] 15.4% | [6] 23.9%

CCSc1cc(N)ncn1
inactive: [1] -39.6% | [2] -18.6% | [3] -11.5% | [4] -4.15% | [5] -14% | [6] -9.75%

COc1ccc(NC(=O)C(=O)C(C(=O)c2ccccc2)C2OC(=O)c3ccccc32)c([N+](=O)[O-])c1 (stereo unspecified)
inactive: [1] 8.85% | [2] 5.6% | [3] -23.2% | [4] 26.1% | [5] 28.4% | [6] 8.1%

O=C1c2ccccc2C(=O)N1CC1(C(=O)O)NCCS1(=O)=O (stereo unspecified)
inactive: [1] 3.3% | [2] -7.5% | [3] -22.3% | [4] 26.8% | [5] -48.9% | [6] 10.1%

CCCc1c(N)nc(N)nc1N
inactive: [1] 3.4% | [2] 2.05% | [3] -5.7% | [4] -48.6% | [5] 7.4% | [6] -7.65%

O=C1CN2C(c3ccccc3)=NN(c3ccc([N+](=O)[O-])cc3)C2(c2ccccc2)c2cc(Cl)ccc2N1CC1CC1 (stereo unspecified)
inactive: [1] 25.6% | [2] -10.9% | [3] -7.4% | [4] 20.9% | [5] 11.2% | [6] 23.4%

NNc1ccc(S(=O)(=O)O)cc1Cl
inactive: [1] 8.35% | [2] -14.4% | [3] 3.05% | [4] 4.7% | [5] 15.7% | [6] 2.45%
